The nature of experiment [1]: Primary qHTS for inhibitors of nuclear receptor binding SET domain protein 2 (NSD2) in an RCH-ACV wild type WT cells (2C) (AID 1645877). Also: nearly all actives have a fitted effect of over 70% in size. Also: potency is read from the fitted curve at half-maximal effect. As to activity change, negative = cell killing: % is scaled to controls: 0 for no effect and ±100 for the full control effect.
Experiment [2] addresses Glutathione peroxidase 1 (Homo sapiens) (UniProt P07203). The experiment is described as follows: Primary qHTS Assay for Inhibitors of Recombinant Selenoprotein Glutathione Peroxidase 1 (GPX1) (AID 1845191). Also: nearly all actives have a fitted effect of over 65% in size. As to activity, negative = inhibition: % is scaled to controls: 0 for no effect and ±100 for the full control effect. An outline of the steps: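 GR-coupled readout: NADPH consumption tracked by fluorescence, ex 340/em 450 nm, at t=0 and after 15 min at RT. Final mix 10 nM GPX1, 1 mM GSH, 0.5 mM CHP, 0.5 mM NADPH, 100 nM GR, 0.01% BSA, following 30 min enzyme–compound preincubation.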

For experiment [3], the target named is Phospholipid hydroperoxide glutathione peroxidase GPX4 (Homo sapiens) (UniProt P36969). Kind of experiment: Primary qHTS Assay for Inhibitors of Recombinant Selenoprotein Glutathione Peroxidase 4 (GPX4) (AID 1845192). Also: nearly all actives have a fitted effect of over 65% in size. As to activity change, negative = inhibition: series mostly up to about 50 µM; % is scaled to controls: 0 for no effect and ±100 for the full control effect. An outline of the steps:
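Steps: GPX4 plus compound, 30 min RT; add GR/GSH/NADPH master mix; start with cumene hydroperoxide; read 340/450 nm fluorescence at 0 and 15 min. Finals were 200 nM GPX4, 1 mM GSH, 0.5 mM CHP, 0.5 mM NADPH, 100 nM GR.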
On the technique in general: In qHTS, concentration-response curves come from the screen itself.

Experiment [4] deals with Luciferin 4-monooxygenase (Photinus pyralis) (UniProt P08659). The experiment is described as follows: Primary firefly luciferase (FLuc) qHTS assay for identification of artifact compounds. (AID 1845220). Also: nearly all actives have a fitted effect of over 60% in size.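 As to activity change, negative = inhibition: series mostly up to about 54 µM; plate controls were DMSO vehicle for no effect and no enzyme for full effect.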 An outline of the steps: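 Enzymatic FLuc inhibition assay: compounds pre-exposed to luciferin/ATP (10 uM each) for 15 min, then purified P. pyralis enzyme at 10 nM added. Read-out: luminescence at 5 min.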

Experiment [5] can be described thus: Primary fluorescence-based thiol-reactive (MSTI) qHTS assay for identification of artifact compounds. (AID 1845221). Also: nearly all actives have a fitted effect of over 65% in size. Also: potency is read from the fitted curve at half-maximal effect.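 As to activity change, negative = thiol reactive: series mostly up to about 54 µM; thiol-reactive compounds lower the probe fluorescence signal.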 An outline of the steps:
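In PBS pH 7.4 with 2% DMSO, each compound met 4 uM MSTI for one hour at ambient temperature, shielded from light, before fluorescence detection.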

In experiment [6] the test system is Nanoluciferase (engineered Oplophorus gracilirostris luciferase). The experiment is described as follows: Primary Nanoluciferase (NLuc) qHTS assay for identification of artifact compounds. (AID 1845222).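 Also: NLuc secreted into diluted conditioned medium of S16 cells; series mostly up to about 54 µM; 0% = DMSO and -100% = no enzyme.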 The method, boiled down:
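S16 cell supernatant NLuc, 1:55; cpds qHTS; 15 min RT dark; Nano-Glo substrate 1:100, 5 min; luminescence; Hill fit of % inhibition.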

Experiment [7] in a line: Primary redox qHTS assay for identification of artifact compounds. (AID 1845223).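 Also: 0% = DMSO and 100% = reference compound.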 An outline of the steps: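 Redox-cycling detection via DTT (250 uM final) oxidation coupled to Amplex Red (25 uM)/HRP (250 mU/mL) in HBSS. 15 min preincubation plus 30 min after DTT, room temperature. Ex/Em 525/598 nm; 4-parameter Hill fit against DMSO and 10 uM DA3003.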

Values without a mark were called inactive. Inconclusive results are not listed. The source made the active and inactive calls. Calls follow the shape of the dose curve; as a rule, active = well fitted curve in the direction sought with a large enough effect; inconclusive = small, poorly fitted or top-dose-only effect, or another doubt; inactive = no such curve, though single readings can be large; an effect the other way counts as inactive or inconclusive.

Sequence of Phospholipid hydroperoxide glutathione peroxidase GPX4 (Homo sapiens) (P36969 whole entry, looked up): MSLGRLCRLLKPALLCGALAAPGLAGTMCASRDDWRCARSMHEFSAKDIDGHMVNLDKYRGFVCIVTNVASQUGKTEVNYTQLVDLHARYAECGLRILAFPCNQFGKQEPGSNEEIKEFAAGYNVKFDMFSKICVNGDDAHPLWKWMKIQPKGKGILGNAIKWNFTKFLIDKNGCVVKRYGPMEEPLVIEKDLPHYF
Sequence of Glutathione peroxidase 1 (Homo sapiens) (P07203 whole entry, looked up): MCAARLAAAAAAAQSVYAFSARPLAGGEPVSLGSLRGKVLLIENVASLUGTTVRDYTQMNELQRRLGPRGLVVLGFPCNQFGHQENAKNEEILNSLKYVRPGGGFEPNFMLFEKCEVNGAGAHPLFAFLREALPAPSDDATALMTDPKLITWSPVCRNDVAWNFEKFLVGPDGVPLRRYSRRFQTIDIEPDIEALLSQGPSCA

On to `O=C(/C=C\c1ccc(O)cc1)N[C@@H](Cc1ccc(O)cc1)C(=O)O`, for which the Potency entry in experiment [1], in experiment [2], in experiment [3], in experiment [4], in experiment [6] and in experiment [7] was “inactive” throughout. The Potency in experiment [5] is 6.56 µM (active).
Regarding `CC12CCC(OC3OC(CO)C(O)C(OC4OC(CO)C(O)C(O)C4O)C3O)CC1=CCC1C2CCC2(C)/C(=C3/COC(=O)C3)CCC12O` (stereo not drawn), the Potency entry in experiment [1], in experiment [2], in experiment [3], in experiment [4], in experiment [5] and in experiment [6] was “inactive” in each case. In addition, in experiment [7], the Potency entry was “inactive”.
For the compound `O=C(O)CC(=O)OC[C@H]1O[C@@H](Oc2ccc3c(c2)OC[C@H]2c4cc5c(cc4O[C@@H]32)OCO5)[C@H](O)[C@@H](O)[C@@H]1O`, the Potency result in experiment [1], in experiment [2], in experiment [3], in experiment [4], in experiment [5] and in experiment [6] was “inactive” throughout. For the same compound, the Potency entry in experiment [7] is “inactive”.
On to `COc1ccc2nc(S(=O)(=O)Cc3ncc(C)c(OC)c3C)[nH]c2c1`, for which the Potency result in experiment [1], in experiment [2], in experiment [3], in experiment [4], in experiment [5] and in experiment [6] was “inactive” each time. Moreover, the Potency entry in experiment [7] is “inactive”.
Consider `O=C(CCCCN1CCOCC1)Nc1ccc(-c2cccnc2)cc1`, for which the Potency result in experiment [1], in experiment [2], in experiment [3], in experiment [4], in experiment [5] and in experiment [6] was “inactive” in each case. The Potency entry in experiment [7] was “inactive”.
`CC1(C)CC(NC(=O)C(=O)Nc2ccc(Br)cc2)CC(C)(C)N1`: the Potency in experiment [1] is 5.78 µM (active). The Potency result in experiment [2], in experiment [3], in experiment [4], in experiment [5], in experiment [6] and in experiment [7] was “inactive” in each case.
As to `CC1(C)CC(=O)C2=C(C1)NC(=S)NC2c1cccc(O)c1` (stereo not drawn), the Potency in experiment [1] was 0.817 µM (active). For the same compound, the Potency result in experiment [2], in experiment [3], in experiment [4], in experiment [5], in experiment [6] and in experiment [7] was “inactive” in each case.
Take `C=C[C@@H]1[C@H](O[C@@H]2O[C@H](CO)[C@@H](O)[C@H](O)[C@H]2O)OC=C(C(=O)O)[C@H]1CCOC(=O)/C=C/c1ccc(O)c(O)c1`: the Potency entry in experiment [1], in experiment [2], in experiment [3], in experiment [4], in experiment [6] and in experiment [7] was “inactive” in each case. In experiment [5], the Potency is 1.3 µM (active).
Regarding `COc1ccccc1Oc1ccc(N(Cc2cccnc2)S(=O)(=O)CC(F)(F)F)cc1`, the Potency result in experiment [1], in experiment [2], in experiment [3], in experiment [4], in experiment [5] and in experiment [6] was “inactive” in each case. In addition, the Potency result in experiment [7] was “inactive”.
With `CC(CCC1(O)OC2CC3C4CCC5CC(O[C@@H]6O[C@H](CO)[C@@H](O)[C@H](O)[C@H]6O[C@@H]6O[C@@H](C)[C@H](O)[C@@H](O)[C@H]6O)C(O)CC5(C)C4CCC3(C)C2C1C)CO[C@@H]1O[C@H](CO)[C@@H](O)[C@H](O)[C@H]1O` (stereo partly drawn), the activity change, negative = cell killing in experiment [1] is -13.5% [at 9.23 µM]. The Potency entry in experiment [2] and in experiment [3] was “inactive” throughout. Also, the activity change, negative = inhibition in experiment [4] is -2.32% [at 11.6 µM]. In addition, in experiment [5], the activity change, negative = thiol reactive was 141% [at 11.5 µM]. Also, the activity, negative = inhibition in experiment [6] was 2.24% [at 11.6 µM]. For the same compound, in experiment [7], the redox activity (% of DA3003) was 15.2% [at 11.5 µM].
Take `CC1(C)CC[C@]23CO[C@@]4(CCC5[C@@]6(C)CC[C@H](O[C@@H]7OC[C@H](O[C@@H]8O[C@H](CO)[C@@H](O)[C@H](O)[C@H]8O)[C@H](O)[C@H]7O[C@@H]7O[C@H](CO)[C@@H](O[C@@H]8O[C@H](CO)[C@@H](O)[C@H](O)[C@H]8O)[C@H](O)[C@H]7O)[C@@](C)(CO)C6CC[C@@]5(C)[C@]4(C)C[C@H]2OC2OCC(O)C(O)C2O)C3C1` (stereo partly drawn): the Potency in experiment [1] was 1.09 µM (active). Also, the activity, negative = inhibition in experiment [2] was -19.2% [at 9.52 µM]; in experiment [6], 0% [at 11.6 µM]. Moreover, the activity change, negative = inhibition in experiment [3] is -5.8% [at 9.73 µM]; in experiment [4], -1.22% [at 11.6 µM]. Besides, in experiment [5], the activity change, negative = thiol reactive is 227% [at 11.5 µM]. In experiment [7], the redox activity (% of DA3003) is 2.43% [at 11.5 µM].
`Nc1nc2c(ncn2[C@@H]2O[C@H](CO)[C@@H](O)[C@H]2O)c(=O)[nH]1`: the Potency result in experiment [1], in experiment [2], in experiment [3], in experiment [4], in experiment [5] and in experiment [6] was “inactive” in each case. For the same compound, in experiment [7], the Potency result is “inactive”.
As to `C[C@@H]1O[C@@H](O[C@H]2[C@H](O)[C@@H](O)[C@H](OC3CCC4(C)C5CCC(C)(C(CO)OC6OC(CO)C(O)C(O)C6O)CC5=CCC4C3(C)C)O[C@@H]2CO)[C@H](O)[C@H](O)[C@H]1O` (stereo partly drawn), the Potency result in experiment [1], in experiment [2], in experiment [3], in experiment [4], in experiment [5] and in experiment [6] was “inactive” throughout. The Potency entry in experiment [7] was “inactive”.
Consider `O=C(Nc1ccc(S(=O)(=O)C(F)(F)F)cc1)C1=CCN(c2ncccc2C(F)(F)F)CC1`, for which the Potency in experiment [1] is 10.3 µM (active). Also, the Potency entry in experiment [2], in experiment [3], in experiment [4], in experiment [5], in experiment [6] and in experiment [7] was “inactive” throughout.
